From PubChem
Only some compounds are listed: those with a hit (about 4.7% of all), similar ones and a draw of the others.
DRD3 agonist: qHTS of D3 Dopamine Receptor Agonist: qHTS; 0.58% of 410,000 active; max activation, %; D(3) dopamine receptor (Homo sapiens), P35462; D3R DiscoveRx beta-arrestin cells, luminescence, 90 min; AID 652048, 2013; in the data active means max activation above about 30%; further: 0% is about no effect
Target sequence (P35462 whole entry, looked up): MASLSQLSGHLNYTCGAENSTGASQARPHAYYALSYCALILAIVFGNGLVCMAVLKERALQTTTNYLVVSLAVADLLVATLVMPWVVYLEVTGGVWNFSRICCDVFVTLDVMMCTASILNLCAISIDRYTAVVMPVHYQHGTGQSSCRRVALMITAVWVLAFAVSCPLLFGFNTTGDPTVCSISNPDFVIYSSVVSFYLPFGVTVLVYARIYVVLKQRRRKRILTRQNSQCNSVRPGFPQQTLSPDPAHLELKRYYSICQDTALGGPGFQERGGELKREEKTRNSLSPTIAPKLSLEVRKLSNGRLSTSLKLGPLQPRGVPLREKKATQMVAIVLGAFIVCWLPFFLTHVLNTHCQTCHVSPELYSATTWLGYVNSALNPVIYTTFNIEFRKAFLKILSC
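Agonist mode: compounds and dopamine controls were applied to plated cells for 90 min at 37 degrees C after an overnight attachment at 1500 cells/well. Luminescent read-out followed 30 - 60 minutes at room temperature with DiscoveRx detection reagent.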
D3 antag: qHTS of D3 Dopamine Receptor Antagonist: qHTS. D3R cells, DiscoveRx beta-arrestin luminescence, antagonist mode; active compounds read low. 2.5% of 360,000 active. D(3) dopamine receptor (Homo sapiens), P35462. max response, negative = inhibition, %; in the data active means max response below about -50%; inconclusive means no clear call, values can overlap the other calls; further: on the % scale 0 is the no-effect control and ±100 the full control effect
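Cells plated overnight at 1500 cells/well, then exposed to library compounds with dopamine controls for 90 minutes at 37 degrees C. DiscoveRx reagent added for 30–60 minutes at room temperature; luminescence read, quantitative HTS format.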
ATXN viability: Viability Counterscreen for Primary qHTS for Inhibitors of ATXN expression; AID 651635, 2014; S2 cells (HEK-293 line with an ATXN2-luciferase reporter) viability, CellTiter-Fluor protease fluorescence, 24 h; 0.49% of 400,000 active; Potency, µM (titrated, usually from 56.7 µM), usual class: cytotoxic; further: potency means the concentration at half of the fitted maximal effect; nearly all actives have a fitted effect of over 40% in size
HepG2 tox: qHTS for Inhibitors of TGF-b: Cytotox Counterscreen | HepG2 CAGA-GFP viability, ATP luminescence, 18 h | 0.76% of 410,000 active | Potency, µM (top dose mostly 46.1 µM), inactives show top-dose activity change, negative = cytotoxicity, actives largely listed as cytotoxic; further: potency means the concentration at half of the fitted maximal effect
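CellTiter-Glo luminescence gave cytotoxicity after 18 hours at 37 degrees C. The cells were HepG2 CAGA-GFP in 1% FBS DMEM, stimulated with 500 pg/mL TGF-beta after compound addition. %Activity was normalised to no-cell wells (complete cell-killing) and DMSO (no toxicity), and curves were fitted and classified.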
TGFb SMAD3 inh: qHTS for Inhibitors of TGF-b. AID 588855, 2011. HepG2 CAGA-GFP TGF-b/SMAD3 reporter, GFP fluorescence, 18 h; TGF-beta stimulated, 500 pg/mL final. 1.2% of 410,000 active. Potency, µM (highest dose often 46.1 µM), inactives show top-dose activity, negative = inhibition, hits mostly inhibitors; further: potency means the concentration at half of the fitted maximal effect; on the % scale 0 is the no-effect control and ±100 the full control effect; nearly all actives have a fitted effect of over 65% in size
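Read-out: total well GFP (ex488/em500-530) summed from mean per-cell fluorescence. Cells: HEPG2 CAGA-GFP, 1% FBS DMEM, 18 h at 37 degrees C with 500 pg/mL final TGF-beta. Unstimulated wells served as the full-inhibition control; stimulated DMSO wells = 0%.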
ATXN2 expr inh: Primary qHTS for Inhibitors of ATXN expression | HEK-293 ATXN2-luciferase reporter, luminescence, 24 h | Potency, µM (top dose mostly 57 µM), without a hit: at the top dose activity change, negative = inhibition, most hits filed as inhibitors | 0.72% of 360,000 active | AID 1745845, 2022; further: potency means the concentration at half of the fitted maximal effect; on the % scale 0 is the no-effect control and ±100 the full control effect; nearly all actives have a fitted effect of over 55% in size
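ATXN2-luciferase reporter cells (luciferase flanked by upstream and downstream ATXN2 gene portions) were treated 24 h at 37 °C with compounds at up to 57 uM. SteadyGlo luminescence gave expression; GF-AFC fluorescence gave viability.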
* marks the source's active call; other numbers are inactive results; i = inactive; ? = inconclusive; . = no result given; ! = repeats disagree; [ ] = another dose, or the depositor's remark. Unless noted, the call rests on the fitted dose curve; in most records, active means well fitted curve in the direction sought with a large enough effect; inconclusive means small, poorly fitted or top-dose-only effect, or another doubt; inactive means no such curve, though single readings can be large; an effect the other way counts as inactive or inconclusive.

SMILES	DRD3 agonist	D3 antag	ATXN viability	HepG2 tox	TGFb SMAD3 inh	ATXN2 expr inh
NC(=S)N/N=C/c1ccccc1OC(=O)c1cc2ccccc2oc1=O	0	-22	?	-49%	-14%	.
CCCCn1c(NC(=O)c2ccccc2Cl)c(C#N)c2nc3ccccc3nc21	4	?	i	-59%	?	?
CCN1CCN(C2=C(NS(=O)(=O)c3ccc(Br)cc3)C(=O)c3ccccc3C2=O)CC1	-6	-24	?	18µM*	13µM*	.
COc1ccc(CC(C)N2CCN(Cc3ccccc3)CC2)c(OC)c1 (stereo unspecified)	-39	-84*	i	-31%	-25%	-26%
Cn1c(=O)[nH]c(=O)c2c1nc(N1CCNCC1)n2Cc1ccccc1	3	-17	?	10%	14%	0%
COC(=O)C1CCN(Cc2ccc3c(c2)CN(C(=O)c2ccc4nc(C)c(C)nc4c2)CCO3)CC1	.	.	i	.	.	.
CCN(Cc1cccc(S(=O)(=O)O)c1)c1ccc(C(=C2C=CC(=[N+](CC)Cc3cccc(S(=O)(=O)O)c3)C=C2)c2ccc(O)cc2S(=O)(=O)O)cc1	.	.	.	-27%	?	.
COC(=O)c1ccc(CN2CCOc3ccc(C(O)c4cccnc4)cc3C2)cc1 (stereo unspecified)	.	.	i	.	.	.
COc1cc(C)c(CN2C[C@H](Sc3nc4ccccc4[nH]3)C[C@H]2C(=O)N(C)C)cc1C	.	.	i	.	.	.
FC(F)(F)c1ccccc1Cc1c(-c2ccc(Cl)cc2)nc2ccc(Br)cn12	-7	-54*	?	-15%	?	12%
O=C(/C=C/c1ccccc1)NC(NC(=S)Nc1ccc(Cl)cc1)C(Cl)(Cl)Cl (stereo unspecified)	-6	-19	i	-39%	?	?
CCCCC#Cc1ccc2c(c1)COc1c3ccccc3nn1-2	31*	77	i	8%	?	127%
CC1(C)COCN1S(=O)(=O)c1ccc(C(=O)Nc2nnc(-c3ccc(Cl)s3)o2)cc1	5	10	?	-5%	-9%	7.9µM*
Cc1oc(-c2ccccc2Cl)nc1Cn1c(SCc2cccc(F)c2)nc2cccnc21	44*	.	.	-45%	?	.
CCC(C(=O)Nc1ccc(C)c(Cl)c1)n1c(=O)c(-c2ccccc2NC(C)=O)nc2ccccc21 (stereo unspecified)	-19	.	?	-9%	13µM*	?
COc1ccc(N(C(=O)Cn2nnc3ccccc32)C(C(=O)NCc2ccccc2)c2ccc(F)cc2)cc1 (stereo unspecified)	-1	.	.	-23%	-5%	.
C/C(=N\NC(=O)Cn1nc(C)c([N+](=O)[O-])c1C)c1ccc(Cl)s1	-2	-62*	i	-7%	4%	4%
Oc1ccc(N=Nc2ccccc2)o1	-5	?	?	13µM*	?	-19%
S=c1nn[nH]c2ccccc12	85*	-20	i	-11%	18%	24%
CCOC(CNC(=O)c1ccc(N2CCc3ccccc32)c([N+](=O)[O-])c1)OCC	-12	-67*	i	-45%	-22%	-13%
C[C@@H]1CN([C@@H](C)CO)C(=O)c2cc(NS(C)(=O)=O)ccc2O[C@H]1CN(C)Cc1ccc(Oc2ccccc2)cc1	-13	-19	?	-12%	?	-9%
COc1ccc(N=C2C(=Nc3ccc(OC)cc3)N(c3ccc(OC)cc3)C(=S)N2c2ccccc2)cc1	-2	-10	?	-11%	-19%	30%
CN(c1ccc(C(=O)Nc2ccc(Cl)cn2)cc1)S(=O)(=O)c1ccccc1	-7	3	?	-38%	-28%	-33%
C/C(=N/NC(=O)CN1CCN(S(=O)(=O)c2ccc(C)cc2)CC1)c1cccc(O)c1	6	1	i	-10%	-3%	-9%
COc1cc(NC(=O)c2cc(Cl)ccc2Cl)ccc1-c1cc2ccccc2oc1=O	5	6	i	-19%	-3%	-12%
SMILES	DRD3 agonist	D3 antag	ATXN viability	HepG2 tox	TGFb SMAD3 inh	ATXN2 expr inh
Cc1cc2c(cc1C)CSC(c1ccccc1O)SC2	16	8	?	-105%	16µM*	-23%
Cc1ccc(NC(=O)[C@@H](c2ccccc2)N2Cc3ccccc3C2=O)cc1	3	.	i	5%	-4%	15%
CCCC(=O)N1CCCC(c2cc(C(=O)Nc3ccccc3)no2)C1 (stereo unspecified)	-6	11	i	10µM*	1%	11µM*
C=C(C)Cn1c(SCC(=O)c2ccc(OC)cc2)nc2sc3c(c2c1=O)CCCC3	-6	.	i	-2%	-1%	-3%
CN(C(=O)c1ccc(NC(=O)Cc2ccc(NC(=O)C3CCN(C(=O)c4ccccc4)CC3)cc2)cc1)C1CC1	-45	-99*	i	-2%	-11%	-10%
CCc1nc2c(OCCC3CCCCC3)cccn2c1N(C)C(=O)c1ccccc1F	-19	-57*	?	-96%	?	?
N#Cc1ccccc1S(=O)(=O)N1CCCC(c2nc3c(nnn3Cc3cccc(Cl)c3)c(=O)[nH]2)C1 (stereo unspecified)	-10	.	.	-12%	0%	.
OCC1(Cc2ccc(F)cc2)CCCN(Cc2ccc(F)cc2Cl)C1 (stereo unspecified)	-11	-61*	i	-23%	?	-37%
CCN(CC)c1ccc(/C=C2/C(=O)c3ccc(C(=O)O)cc3C2=O)cc1	-11	-56*	i	3%	0%	23%
O=C(O)c1cccc(N/N=C/c2cc(Br)cc(Br)c2O)c1	-7	-64*	i	-26%	?	50%
CC1CN(CCCCOc2ccc(F)cc2)CC(C)O1 (stereo unspecified)	-18	-50*	i	4%	11%	.
CC(=O)c1cccc(-c2ccnc3c2CC(C(=O)Nc2ccc(Cl)c(C(F)(F)F)c2)O3)c1 (stereo unspecified)	-3	-5	?	-23%	13µM*	0%
C[C@@H]1CN([C@@H](C)CO)C(=O)c2cc(NC(=O)Nc3ccc(F)cc3)ccc2O[C@@H]1CN(C)Cc1ccc(Oc2ccccc2)cc1	-13	-26	25µM*	16µM*	?	0%
COc1ccc(CN2CCN(C(C)=O)CC2)cc1OC1CCN(C(=O)c2ccc3[nH]c(C)c(C)c3c2)CC1	.	.	i	.	.	.
CC(C)C[C@H]1CNC(=O)C(=O)N1CC1CCN(CC2CCC(C(C)(C)C)CC2)CC1 (stereo partly specified)	-35	-57*	i	-2%	2%	3%
CCOc1ccc(C(=O)N/N=C(\c2ccccc2)c2ccccn2)cc1	-8	-9	?	-37%	?	7.9µM*
CNc1ccc(/C=C2\C=Cc3ccccc32)cc1I	.	.	.	-23%	0%	.
Cc1cc(C)c(NC(=O)CSc2nc3ccccc3c3nc(CCn4cncc4C)nn23)c(C)c1	0	.	?	5%	26%	?
Cc1nc(C(=O)NCC(=O)O)c(O)c2ccc(Oc3ccccc3)cc12	.	.	.	.	.	23%
